Here are results for 20 compounds from the supplement of paper PMC13380429.

Values without a mark were called inactive.

The subject of the test is Vero E6 infected with SARS-CoV-2. Nature of the test: inhibition of SARS-CoV-2 cytopathic effect; higher = more antiviral protection, active = above 15. To be noted: 48 h. A general note: Protection from cytopathic effect is a common read-out in antiviral testing.

As to `COC(=O)C(Cc1ccc(OCCn2c(=O)sc3cc(C(=O)c4ccccc4)ccc32)cc1)C(=O)OC`, the “inhibition of SARS-CoV-2 cytopathic effect” value (“inhibition” below) (1 nM) is -0.38%; the “inhibition” value (8.33 nM) was 2.25%; the “inhibition” value (100 nM) is -1.78%; the “inhibition” value (833.33 nM) was -1.22%; the “inhibition” value (10000 nM) is 0.02%.
Taken in the same sequence, the figures for `c1cc(-c2sc(-c3ccncc3)c(-c3ccncc3)c2-c2ccncc2)ccn1` were -1.78%, -0.14%, -3.51%, -4.39% and -5.36%.
Taken in the same sequence, the figures for `CN[C@@H](C)CCC=C(C)C` [isometheptene-mucate] were -0.09%, 2.18%, 0.64%, -1.17% and -0.16%.
`CC(=O)CC(c1ccccc1)c1c(O)c2ccccc2oc1=O` (stereo not given) [warfarin]: the “inhibition” value is -10.1% (1 nM); -9.65% (8.33 nM); -9.92% (100 nM); -10.1% (833.33 nM); -14.2% (10000 nM).
As for `O=C(c1ccccc1)c1ccc2n1CCC2C(=O)O` (stereo not given) [ketorolac], the “inhibition” value (1 nM) was -4.39%; the “inhibition” value (8.33 nM) was -2.99%; the “inhibition” value (100 nM) is -1.5%; the “inhibition” value (833.33 nM) was 2.44%; the “inhibition” value (10000 nM) was -4.37%.
In the case of `O=C(O)CCCc1ccc(N(CCCl)CCCl)cc1` [chlorambucil], the “inhibition” value (1 nM) was -0.23%; the “inhibition” value (8.33 nM) was 0.88%; the “inhibition” value (100 nM) was -0.7%; the “inhibition” value (833.33 nM) is -1.67%; the “inhibition” value (10000 nM) is -0.16%.
Turning to `NS(=O)(=O)c1ccc(C(=O)O)cc1` [carzenide], the “inhibition” value is -1.83% (1 nM); -0.09% (8.33 nM); 0.05% (100 nM); 2.39% (833.33 nM); -0.52% (10000 nM).
In the case of `CCOCCn1c(N2CCCN(C)CC2)nc2ccccc21` [emedastine], the “inhibition” value runs as follows: (1 nM) -2.21%; (8.33 nM) 0.36%; (100 nM) -2.49%; (833.33 nM) 1.46%; (10000 nM) -0.01%.
The like results for `C[C@]12CC[C@H]3[C@@H](CCC4=CC(=O)CC[C@@H]43)[C@@H]1CC[C@@H]2O` [Nandrolone] were, in that order, -1.64%, -1.9%, -1.06%, 1.95% and -0.94%.
Take `O=C1NC(=O)C(=Cc2ccc(-c3ccc(F)cc3)o2)S1` (stereo in doubt): the “inhibition” value (1 nM) is -2.32%; the “inhibition” value (8.33 nM) was 0.24%; the “inhibition” value (100 nM) was -0.68%; the “inhibition” value (833.33 nM) was 0.32%; the “inhibition” value (10000 nM) was 1.47%.
Consider `COC[C@@H](NC(C)=O)C(=O)NCc1ccccc1` [Lacosamide], for which the “inhibition” value runs as follows: (1 nM) -11.7%; (8.33 nM) -10.6%; (100 nM) -8.79%; (833.33 nM) -10.4%; (10000 nM) -12.7%.
Taken in the same sequence, the figures for `O=C1CC[C@@H](C(=O)N2CSC[C@H]2C(=O)O)N1` [pidotimod] were -1.03%, 0.49%, -1.22%, 2.73% and -0.3%.
Turning to `COc1cc(C[C@H]2c3cc(OC)c(OC)cc3CCN2C)c(Oc2cc3c(cc2OC)-c2c(OC)c(OC)cc4c2[C@H](C3)N(C)CC4)cc1OC` [thaliblastine], the “inhibition” value was 1.34% (1 nM); 1.21% (8.33 nM); -0.77% (100 nM); 3.94% (833.33 nM); 45.5% (active) (10000 nM).
The like results for `O=C1[C@H](Cc2ccc(O)cc2)N2C(=O)CCN(C(=O)NCc3ccccc3)[C@H]2CN1Cc1cccc2ccccc12` were, in that order, -0.18%, 0.82%, 2.23%, 1.89% and -3.36%.
Taken in the same sequence, the figures for `O=S(=O)(/N=C/c1c(O)ccc2ccccc12)c1cccs1` were 1.63%, 2.5%, 1.59%, 1.88% and 0.08%.
Taken in the same sequence, the figures for `CN[C@H]1CN(c2ccc3c(=O)c(C(=O)O)cn(-c4nccs4)c3n2)C[C@@H]1OC` [voreloxin] were 0.95%, -1.14%, 2.62%, -0.72% and 0.56%.
With `CCCCCCCCCCCC(=O)O` [lauric-acid], the “inhibition” value is 0.97% (1 nM); 2.75% (8.33 nM); 0.72% (100 nM); -1.45% (833.33 nM); -1.99% (10000 nM).
With `FC(F)(F)c1cccc(C2=CCN(CCc3ccc4ccccc4c3)CC2)c1` [xaliproden], the “inhibition” value is -0.86% (1 nM); -1.4% (8.33 nM); 1.4% (100 nM); 0.49% (833.33 nM); 0.49% (10000 nM).
Take `N#Cc1ccc(Cn2cncc2CN2CCN(c3cccc(Cl)c3)C(=O)C2)cc1`: the “inhibition” value (1 nM) is 3.21%; the “inhibition” value (8.33 nM) is 3.01%; the “inhibition” value (100 nM) is 0.11%; the “inhibition” value (833.33 nM) was -2.48%; the “inhibition” value (10000 nM) was -1.12%.
Turning to `CN1CCN(c2ccc(C(=O)Nc3n[nH]c4ccc(Cc5cc(F)cc(F)c5)cc34)c(NC3CCOCC3)c2)CC1` [entrectinib], the “inhibition” value is 4% (1 nM); 2.95% (8.33 nM); -2.01% (100 nM); -2.36% (833.33 nM); -12.4% (10000 nM).
